DAX1 inh-1 = blocks DAX1 repression of SF-1 activated StAR promoter; HEK293T StAR-luciferase reporter, SF-1/DAX-1 repression relief; inhibition, % at 6.8 µM; 370,000 tested, 1.1% active;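 active = inhibition above the mean over all tested compounds plus 3 SD, cut at about 3.6% in these data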;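 also: 0% = DAX-1 cells with DMSO and 100% = cells lacking DAX-1 with DMSO; higher inhibition means more luminescence from relief of DAX-1 repression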
hcDAF-12 act = activators of H. contortus DAF-12 nuclear receptor. HEK293 hcDAF-12 lit1-tk-luc reporter, luminescence; 0% DMSO, 100% Δ7-dafachronic acid. activation, % at 6.8 µM. 370,000 tested, 1.4% active;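 active = activation above the mean of all tested compounds plus 3 SD, cut at about 5.5% in these data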;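 also: 100% = response to 3 µM Δ7-dafachronic acid high control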
DAX1 inh-2 = NR0B1 (DAX1) inhibition; P51843; HEK293 Gal4-DAX1 luciferase reporter, luminescence; inhibition, % at 6.75 µM; 340,000 tested, 0.99% active; AID 504766;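 active = inhibition above the mean over all tested compounds plus 3 SD, cut at about 4.2% in these data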;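 also: 0% = DAX1-transfected cells with DMSO and 100% = empty-vector control cells with DMSO; inhibition shows as a rise in luminescence from relieved DAX1 repression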
Target sequence (P51843 207-470 limits assumed): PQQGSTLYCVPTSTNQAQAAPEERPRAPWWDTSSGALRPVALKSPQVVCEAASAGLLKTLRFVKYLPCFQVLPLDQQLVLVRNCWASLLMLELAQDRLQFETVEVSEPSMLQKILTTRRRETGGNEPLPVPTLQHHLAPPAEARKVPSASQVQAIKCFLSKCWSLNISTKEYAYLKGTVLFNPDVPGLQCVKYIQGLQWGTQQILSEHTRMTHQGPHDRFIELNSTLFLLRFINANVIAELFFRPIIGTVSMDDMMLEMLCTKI
AHR act = human AHR activation; P35869; AHR-responsive luciferase reporter cells, luminescence; activation, % at 5 µM; 320,000 tested, 2.5% active; in the data active = activation above about 47%;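 also: 0% = vehicle wells and 100% = reference agonist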
hgDAF-12 ag = agonists of H. glycines DAF-12 nuclear receptor. activation, % at 6.8 µM. AID 687014. 370,000 tested, 1.8% active. HEK293 GAL4-hgDAF12 UAS-luciferase reporter, agonist luminescence; normalized to butyrate control;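 active = activation above a cutoff set at the mean of all screened compounds plus 3 SD, cut at about 10% in these data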;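 also: 0% = DMSO wells and 100% = sodium butyrate wells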
ssDAF12 agonist = activators of S. stercoralis DAF-12 nuclear receptor | HEK293 ssDAF-12/GRIP1 lit1-tk-luc reporter, luminescence; % of 3 µM dafachronic acid response | activation, % at 6.8 µM | 370,000 tested, 1% active | AID 652126;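 active = activation above the mean over all tested compounds plus 3 SD, cut at about 0.9% in these data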;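 also: 0% = DMSO-only wells and 100% = 3 µM delta7-dafachronic acid wells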
hgDAF12 conf = hgDAF-12 agonism, confirmation assay; shares compounds with hgDAF-12 ag; HEK293 GAL4-hgDAF12 luciferase reporter, agonist mode; percent of butyrate response; activation, % at 6.8 µM; 3,300 tested, 80% active; AID 743050;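 active = mean activation over triplicate wells above the hit cutoff derived from the earlier primary screen, cut at about 11% in these data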;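 also: 0% = DMSO low control and 100% = 2 mM sodium butyrate high control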
LXRb DAF12 ctr = activates human LXR-beta, counter-screen for DAF-12 agonists; HEK293 Gal4-LXR luciferase reporter, 24 h; 3,300 tested, under 10 active; shares compounds with hgDAF-12 ag; activation, % at 6.8 µM;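 active = mean activation of the triplicate above a set limit carried over from the primary screen, none filed active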
Numbers without * were called inactive. Shown are actives, neighbours in structure and some others; about 5.7% of the full set was active somewhere.

Cn1ccc(CC(=O)N2CCC(N3CCC(C(=O)N4CCCC4)CC3)CC2)c1 was read as DAX1 inh-1 0.4, hcDAF-12 act 3.1, DAX1 inh-2 1.0, AHR act -0.6, hgDAF-12 ag 3.2 and ssDAF12 agonist -0.8.
Cc1csc(NC(=O)c2cccs2)n1 was read as DAX1 inh-1 1.8, hcDAF-12 act 1.7, DAX1 inh-2 0.1, AHR act 16.9, hgDAF-12 ag 6.3 and ssDAF12 agonist -0.9.
`Cc1cc(NC(=O)c2cccc(F)c2)ncc1NC(=O)c1ccco1` gave DAX1 inh-1 2.2, hcDAF-12 act 2.6, DAX1 inh-2 0.1, AHR act 1.2, hgDAF-12 ag 14.7*, ssDAF12 agonist -0.1, hgDAF12 conf 11.6* and LXRb DAF12 ctr 0.6.
`Cc1ccc(/C=C/C(=O)N2CCCC(C)C2)cc1` (stereo not drawn) gave DAX1 inh-1 4.4*, hcDAF-12 act 3.1, DAX1 inh-2 -0.1, AHR act 1.2, hgDAF-12 ag 14.7*, ssDAF12 agonist 1.2*, hgDAF12 conf 14.3* and LXRb DAF12 ctr 0.8.
Screening CC(C)C(=O)OCC(=O)Nc1ccc(N=Nc2ccccc2)cc1 returned DAX1 inh-1 2.9, hcDAF-12 act 1.8, DAX1 inh-2 3.0, AHR act 0.5, hgDAF-12 ag 15.6*, ssDAF12 agonist -1.2, hgDAF12 conf 16.6* and LXRb DAF12 ctr 0.8.
`O=C(NNC(=O)C1CC=CCC1C(=O)O)c1cccs1` (stereo not drawn) gave DAX1 inh-1 1.9, hcDAF-12 act 3.2, DAX1 inh-2 -0.1, AHR act 0.1, hgDAF-12 ag 17.4*, ssDAF12 agonist -0.1, hgDAF12 conf 2.6 and LXRb DAF12 ctr 0.0.
`COc1ccc2o/c(=N\O)c(C(=O)Nc3ccccc3OC)cc2c1` gave DAX1 inh-1 0.3, hcDAF-12 act 3.1, DAX1 inh-2 -0.6, AHR act 21.9, hgDAF-12 ag 5.0 and ssDAF12 agonist -0.5.
CC(C)Nc1nc(-c2cccnc2)nc(-c2ccccc2)c1C#N was read as DAX1 inh-1 -1.0, hcDAF-12 act -3.0, DAX1 inh-2 2.3, AHR act 11.7, hgDAF-12 ag 1.6 and ssDAF12 agonist -0.9.
Screening O=C(O)c1cccc(-c2nnn(Cc3ccccc3)n2)c1 returned DAX1 inh-1 2.3, hcDAF-12 act 5.7*, DAX1 inh-2 -1.3, AHR act 0.0, hgDAF-12 ag 14.6*, ssDAF12 agonist 0.5, hgDAF12 conf 11.4* and LXRb DAF12 ctr 0.7.
Screening CC(=O)Nc1ccc(OCC[n+]2cccc(C(N)=O)c2)cc1 returned DAX1 inh-1 0.0, hcDAF-12 act -0.8, AHR act 5.0, hgDAF-12 ag 19.7*, ssDAF12 agonist -1.2, hgDAF12 conf -0.3 and LXRb DAF12 ctr 0.0.
Screening COc1ccc(NC(=O)c2cc3ccc(O)cc3o/c2=N\O)cc1 returned DAX1 inh-1 2.5, hcDAF-12 act 5.7*, DAX1 inh-2 -0.2, AHR act -8.7, hgDAF-12 ag 17.7*, ssDAF12 agonist 0.6, hgDAF12 conf 15.0* and LXRb DAF12 ctr 0.7.
For CN(C)c1ccc(C(C#N)c2ccccc2)nn1 (stereo not drawn) the results were DAX1 inh-1 2.1, hcDAF-12 act 6.1*, DAX1 inh-2 0.4, AHR act 4.3, hgDAF-12 ag 21.1*, ssDAF12 agonist 2.1*, hgDAF12 conf 1.3 and LXRb DAF12 ctr 0.0.
Screening NNC(=O)Cn1c(-c2ccccc2)cc(=O)n2ncnc12 returned DAX1 inh-1 0.4, hcDAF-12 act -0.5, DAX1 inh-2 -1.5, AHR act 5.0, hgDAF-12 ag -0.8 and ssDAF12 agonist -1.3.
O=c1c2cc(N3CCOCC3)ccc2[nH]c(=S)n1CCCN1CCCCCC1 was read as DAX1 inh-1 1.7, hcDAF-12 act -0.6, DAX1 inh-2 0.9, AHR act 0.5, hgDAF-12 ag 0.7 and ssDAF12 agonist -0.2.

Source: PubChem
